Reference: PubChem BioAssay AID1159580 (chemical genetic matrix, 2015)
Values joined by “and” are separate entries in the source; they are usually repeats but may differ in a detail not shown here. Identical values can stand only once. Among all 5,500 compounds or so, about 2,000 (36%) were called active. Inconclusive results (about 18%) are left out. No stated cut-off is given here; in the data, active means normalized growth mostly below about 0.91 (no sharp cut-off); inconclusive means no clear call, values can overlap the other calls; inactive means mostly above about 0.92. This is one part of the list.

Test: chemical genetic growth profiling, strain panel (AID 1159580);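 further: tested at 20 µM; growth read once vehicle control cultures reached saturation at 30 °C; 1 = growth at the plate median or of vehicle wells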
Details: S. cerevisiae deletion strains, growth OD

Measured: normalized growth

C[N+]1(C)C2CC(OC(=O)[C@@H](CO)c3ccccc3)CC1C1OC12 (some centres not stated)
inactive: locus YAL021C, strain ccr4, stronger effect = lower value 0.987 | locus YAL026C, strain drs2, stronger effect = lower value 0.999 | locus YAL030W, strain snc1, stronger effect = lower value 0.968 | locus YBL061C, strain skt5, stronger effect = lower value 0.98 | locus YBR009C, strain hhf1, stronger effect = lower value 0.955 | locus YBR021W, strain FUR4, stronger effect = lower value 1.04 | locus YBR023C, strain chs3, stronger effect = lower value 0.958 | locus YBR171W, strain sec66, stronger effect = lower value 0.951 | locus YBR229C, strain ROT2, stronger effect = lower value 1.01 | locus YBR231C, strain swc5, stronger effect = lower value 0.982 | locus YBR279W, strain paf1, stronger effect = lower value 0.986 | locus YCL011C, strain gbp2, stronger effect = lower value 0.923 | locus YCL016C, strain dcc1, stronger effect = lower value 0.932 | locus YCL029C, strain bik1, stronger effect = lower value 1 | locus YCL061C, strain MRC1, stronger effect = lower value 0.977 | locus YCL069W, strain vba3, stronger effect = lower value 0.974 | locus YCR088W, strain abp1, stronger effect = lower value 0.989 | locus YDL005C, strain med2, stronger effect = lower value 0.989 | locus YDL035C, strain GPR1, stronger effect = lower value 1.02 | locus YDL040C, strain nat1, stronger effect = lower value 0.994 | locus YDL074C, strain BRE1, stronger effect = lower value 1.05 | locus YDL101C, strain DUN1, stronger effect = lower value 1.01 | locus YDL185W, strain tfp1, stronger effect = lower value 1.01 | locus YDL192W, strain arf1, stronger effect = lower value 1.03 | locus YDR001C, strain nth1, stronger effect = lower value 0.975 | locus YDR069C, strain doa4, stronger effect = lower value 0.977 | locus YDR101C, strain arx1, stronger effect = lower value 0.99 | locus YDR137W, strain rgp1, stronger effect = lower value 0.924 | locus YDR159W, strain sac3, stronger effect = lower value 1 | locus YDR162C, strain NBP2, stronger effect = lower value 1.02 | locus YDR195W, strain ref2 1.01 | locus YDR297W, strain sur2, stronger effect = lower value 0.976 | locus YDR318W, strain mcm21, stronger effect = lower value 1.03 | locus YDR334W, strain swr1, stronger effect = lower value 0.933 | locus YDR335W, strain msn5, stronger effect = lower value 0.968 | locus YDR388W, stronger effect = lower value 1.01 | locus YDR392W, strain spt3, stronger effect = lower value 0.934 | locus YDR502C, strain sam2, stronger effect = lower value 1.03 | locus YEL003W, strain gim4, stronger effect = lower value 0.996 | locus YEL037C, strain rad23, stronger effect = lower value 0.982 | locus YEL061C, strain CIN8 (second series), stronger effect = lower value 0.98 | locus YEL061C, strain CIN8, stronger effect = lower value 1.05 | locus YER015W, strain faa2, stronger effect = lower value 0.986 | locus YER016W, strain bim1, stronger effect = lower value 0.997 | locus YER110C, stronger effect = lower value 1.02 | locus YER111C, strain swi4, stronger effect = lower value 0.985 | locus YER155C, strain BEM2 (second series), stronger effect = lower value 1.02 | locus YER155C, strain BEM2, stronger effect = lower value 1.01 | locus YER167W, strain BCK2, stronger effect = lower value 1.03 | locus YFR010W, strain ubp6, stronger effect = lower value 0.978 | locus YGL078C, strain dbp3, stronger effect = lower value 1.01 | locus YGL086W, strain mad1, stronger effect = lower value 1 | locus YGL167C, strain pmr1, stronger effect = lower value 0.964 | locus YGL173C, strain kem1, stronger effect = lower value 0.969 | locus YGL227W, strain vid30, stronger effect = lower value 0.978 | locus YGL240W, strain doc1, stronger effect = lower value 1 | locus YGL248W, strain PDE1, stronger effect = lower value 1.01 | locus YGL253W, strain hxk2, stronger effect = lower value 0.97 | locus YGR135W, strain pre9, stronger effect = lower value 1.06 | locus YGR229C, strain SMI1, stronger effect = lower value 1.05 | locus YGR252W, strain gcn5, stronger effect = lower value 1.05 | locus YHR013C, strain ard1, stronger effect = lower value 0.957 | locus YHR027C, strain rpn1, stronger effect = lower value 0.957 | locus YHR030C, strain SLT2, stronger effect = lower value 1.02 and 1.03 | locus YHR079C, strain IRE1 (second series), stronger effect = lower value 1.02 | locus YHR079C, strain IRE1, stronger effect = lower value 1.03 | locus YHR094C, strain hxt1, stronger effect = lower value 1.01 | locus YHR129C, strain ARP1, stronger effect = lower value 1.01 | locus YHR142W, strain chs7, stronger effect = lower value 0.916 | locus YHR200W, strain rpn10, stronger effect = lower value 1.02 | locus YIL066C, strain RNR3, stronger effect = lower value 1.01 | locus YIL073C, strain SPO22, stronger effect = lower value 1.07 | locus YIL125W, strain kgd1, stronger effect = lower value 1.01 | locus YIR030C, strain dcg1, stronger effect = lower value 1.02 | locus YJL092W, strain hpr5, stronger effect = lower value 0.969 | locus YJL095W, strain BCK1 (second series), stronger effect = lower value 0.974 | locus YJL095W, strain BCK1, stronger effect = lower value 1.02 and 1.01 | locus YJL115W, strain asf1, stronger effect = lower value 0.958 | locus YJL129C, strain trk1, stronger effect = lower value 0.976 | locus YJL134W, strain LCB3, stronger effect = lower value 1 | locus YJL154C, strain vps35, stronger effect = lower value 0.975 | locus YJL164C, strain tpk1, stronger effect = lower value 1 | locus YJL166W, strain qcr8, stronger effect = lower value 0.959 | locus YJL168C, strain set2, stronger effect = lower value 1.01 | locus YJL187C, strain SWE1 (second series), stronger effect = lower value 1.01 | locus YJL187C, strain SWE1, stronger effect = lower value 0.976 | locus YJR043C, strain POL32, stronger effect = lower value 1.02
